TDP1 inh – blocks human tyrosyl-DNA phosphodiesterase 1 | Q9NUW8 | recombinant TDP1, AlphaScreen DNA substrate cleavage | Potency, µM (series often up to 130 µM), most hits filed as inhibitors | hit rate 0.28% among 350,000; further: nearly all actives have a fitted effect of over 40% in size
Target sequence (Q9NUW8 whole entry, looked up): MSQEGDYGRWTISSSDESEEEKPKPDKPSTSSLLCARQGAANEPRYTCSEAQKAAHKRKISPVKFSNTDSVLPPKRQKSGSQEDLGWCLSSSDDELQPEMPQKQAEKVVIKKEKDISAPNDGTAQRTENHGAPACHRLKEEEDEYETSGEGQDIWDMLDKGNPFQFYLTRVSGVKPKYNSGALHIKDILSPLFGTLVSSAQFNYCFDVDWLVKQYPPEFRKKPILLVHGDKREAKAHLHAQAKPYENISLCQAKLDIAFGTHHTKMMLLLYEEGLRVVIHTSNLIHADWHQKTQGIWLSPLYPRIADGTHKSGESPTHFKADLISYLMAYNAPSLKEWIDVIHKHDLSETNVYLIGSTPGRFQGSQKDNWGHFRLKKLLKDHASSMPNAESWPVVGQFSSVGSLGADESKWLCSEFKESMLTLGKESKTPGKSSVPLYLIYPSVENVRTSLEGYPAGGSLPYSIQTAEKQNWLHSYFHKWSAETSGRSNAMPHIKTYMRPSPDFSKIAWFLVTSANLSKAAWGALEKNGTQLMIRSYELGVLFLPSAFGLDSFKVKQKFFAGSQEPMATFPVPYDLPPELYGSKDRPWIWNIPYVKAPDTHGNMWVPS
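Signal: AlphaScreen proximity between streptavidin donor and anti-FITC acceptor beads on intact substrate. Reaction: Tdp1 1 nM, substrate 15 nM final, 5 min RT after 15 min compound preincubation.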
G9a block – blocks human histone lysine methyltransferase G9a; AID 504332; G9a H3K9 monomethylation, AlphaScreen, 2 h; hit rate 8.8% among 350,000; Potency, µM (doses to about 102 µM), most hits filed as inhibitors; Q96KQ7; further: nearly all actives have a fitted effect of over 75% in size
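Quantitative HTS format: methyltransferase activity on a biotin-tagged H3K9 peptide is measured by AlphaScreen, using a rabbit anti-monomethyl-H3K9 antibody with streptavidin donor and anti-IgG acceptor beads. Final levels are 20 nM enzyme, 500 nM peptide, 20 uM SAM; 2 h RT.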
Sfp PPTase inh – blocks B. subtilis Sfp PPTase activity; Q9F4F7; Biochemical Sfp PPTase activity, qHTS; Potency, µM, usual class: inhibitors; hit rate 3.5% among 310,000; AID 1490;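 further: the enzyme is Sfp with the accession as filed and its product quenches rhodamine fluorescence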
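Compounds were incubated with enzyme (final 15 nM) for 15 min at room temperature before substrate addition started the reaction. Fluorescence at 525 nm excitation, 598 nm emission was recorded immediately and after 30 minutes.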
HP1b chromo inh – inhibitors of HP1-beta chromodomain binding to methylated histone tails | AlphaScreen HP1-beta / biotin-H3K9me3 peptide binding | Potency, µM (doses to about 114 µM), most hits filed as inhibitors | hit rate 0.56% among 390,000; further: nearly all actives have a fitted effect of over 70% in size
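Compound inhibition of the preformed complex between 50 nM HP1-beta and 50 nM biotinylated H3K9me3 peptide was read by AlphaScreen. Buffer was PBS pH 7.4 with 0.01% Tween-20. Incubations ran 30 min at room temperature, with 10 ug/mL donor/acceptor beads.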
JMJD2A Tudor inh – blocks the human JMJD2A Tudor domain | AID 504339 | hit rate 4.4% among 390,000 | O75164 | AlphaScreen JMJD2A-Tudor / H3K4me3 peptide binding | Potency, µM (top dose mostly 114 µM), most hits filed as inhibitors; further: nearly all actives have a fitted effect of over 50% in size
BAZ2B block – blocks human BAZ2B; Potency, µM (series often up to 114 µM), most hits filed as inhibitors; AlphaScreen BAZ2B-H3K14Ac peptide displacement; hit rate 4.4% among 360,000; AID 504333; further: nearly all actives have a fitted effect of over 60% in size
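Compounds, titrated to a top concentration of 110 uM, were incubated 30 min at room temperature with preformed BAZ2B/acetyl-K14 H3 peptide complex (50 nM each). Proximity signal was measured by AlphaScreen after 20 min with beads.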
Each line names hits and unclear results; the compound was inactive in the other large screens. Rows were chosen to be rich in hits. Some 12% of all compounds tested hit in one or more screens of this group. The call rests on the fitted dose curve; in most records, active means well fitted curve in the direction sought with a large enough effect; inconclusive means small, poorly fitted or top-dose-only effect, or another doubt; inactive means no such curve, though single readings can be large; an effect the other way counts as inactive or inconclusive.

COc1cc(OC)cc(C(=O)N2CCCC(Nc3ccc(F)cc3)C2)c1 (stereo not drawn)	none (no result: G9a block)
Cc1nc(SCc2ccc(OCCC(C)C)cc2)n[nH]1	G9a block 50.1µM
O=C(CCl)N1c2ccccc2Oc2ccc3ccccc3c21	HP1b chromo inh 71µM, JMJD2A Tudor inh 56µM (no result: TDP1 inh, G9a block, Sfp PPTase inh, BAZ2B block)
C[C@@H](C(=O)NCc1ccco1)N1C(=O)N2CCc3c([nH]c4ccccc34)[C@@]2(C)C1=O	G9a block inconclusive, BAZ2B block 50µM (no result: TDP1 inh)
Cc1nc(S/C(=C\c2ccc(-c3ccc(C(=O)O)c(Cl)c3)o2)C(=O)O)n[nH]1	TDP1 inh 3.2µM, G9a block 4µM, Sfp PPTase inh 6.3µM, HP1b chromo inh 20µM, JMJD2A Tudor inh 25µM, BAZ2B block 14µM
O=C(NCc1ccco1)/C(=C/c1ccco1)NC(=O)c1ccc(Br)o1	G9a block inconclusive, Sfp PPTase inh inconclusive
OC(CNC1CCCC1)COc1ccccc1Br (stereo not drawn)	none (no result: TDP1 inh, G9a block)
O=S(=O)(Nc1nc2ccccc2nc1NCc1ccco1)c1cccs1	G9a block 50µM
N#Cc1c(-c2cccs2)nc(SCc2ccc(Cl)cc2)[nH]c1=O	Sfp PPTase inh 79.4µM, JMJD2A Tudor inh inconclusive, BAZ2B block inconclusive
COc1ccc(OCC(=O)OCc2cc(=O)n3nc(-c4cccs4)sc3n2)cc1	none (no result: Sfp PPTase inh)
COc1ccc2cc(C3CC(c4ccco4)=NN3C(=O)CCC(=O)O)c(Cl)nc2c1 (stereo not drawn)	G9a block inconclusive, Sfp PPTase inh 50µM
COC(=O)c1ccc2c(c1)C(C)(C)C(/C=C/c1ccccc1O)=[N+]2C	G9a block inconclusive, Sfp PPTase inh 11µM, HP1b chromo inh inconclusive, JMJD2A Tudor inh 56µM, BAZ2B block 8.9µM
CCOC(=O)c1sc(NC(=O)CCCCl)nc1C	G9a block 50µM
C=CCc1cccc(/C=N/n2c(C)nnc2C)c1O	JMJD2A Tudor inh inconclusive
O=C(COC(=O)c1ccccc1Br)NC1CCCC1	G9a block 40µM (no result: TDP1 inh)
Cc1ccc(Nc2c3c(nc4ccccc24)CCC3)cc1F	none (no result: Sfp PPTase inh)
Cc1ccc(OCCCC(=O)Nc2cc(Cl)ccc2-n2cncn2)cc1	none (no result: TDP1 inh, Sfp PPTase inh)
O=C(COC(=O)C1=COCCO1)NC(=O)c1ccc(OC(F)F)cc1	none
COc1ccc(S(=O)(=O)NCCc2cn3nc(C)c(C)nc3n2)cc1F	none
CCCCNC(=O)/C(=C/c1ccco1)NC(=O)c1ccco1	none
C=CC1=C2C=C(C3CC3)N(c3ccc(OC)cc3)C=C2C(=O)C(C)(OC(=O)c2ccco2)C1=O (stereo not drawn)	none (no result: G9a block, HP1b chromo inh, JMJD2A Tudor inh, BAZ2B block)
COc1ccc2ccccc2c1/C=N/NC(=O)c1sc(N)c(C#N)c1C	none
CCC1Oc2ccccc2N(CC(=O)N2CCOCC2)C1=O (stereo not drawn)	none
CC(C)(C)NC(=S)Nc1ccc(Nc2ccccc2)cc1	G9a block 11.2µM, Sfp PPTase inh inconclusive, JMJD2A Tudor inh 31.6µM, BAZ2B block 28.2µM
O=c1[nH]c(CN2CCN(c3ccccc3O)CC2)nc2ccccc12	G9a block inconclusive, JMJD2A Tudor inh 8.9µM
O=C(Nc1cccc(F)c1)c1ccc(Br)o1	G9a block 28.2µM
COCCn1c(C)cc(O)c(C(c2ccccc2)N2CCN(c3ccc(F)cc3)CC2)c1=O (stereo not drawn)	G9a block inconclusive (no result: Sfp PPTase inh)
COc1ccc(CN(C(=O)Nc2ccccc2)c2ccccn2)cc1OC	BAZ2B block inconclusive (no result: Sfp PPTase inh)
CC(C)(C=O)C1=CC(=O)c2ccccc2C1=O	G9a block 1.8µM, Sfp PPTase inh 6.3µM, HP1b chromo inh 5µM, JMJD2A Tudor inh 25µM, BAZ2B block 50µM
CCCn1c(N)c(N(CCOC)C(=O)c2cc3c(s2)CCCCC3)c(=O)[nH]c1=O	none
CCOC(=O)c1c(NC(=O)C(C)Oc2ccc(Cl)c(C)c2)sc2c1CCCC2 (stereo not drawn)	G9a block 3.2µM (no result: Sfp PPTase inh)
CC(C)(C)C(=O)Oc1ccc(S(=O)(=O)Nc2ccccc2C(=O)NCC(=O)O)cc1	none (no result: TDP1 inh, HP1b chromo inh, JMJD2A Tudor inh, BAZ2B block)
CCCC(=O)Nc1sc(C)c(-c2ccc(OC)cc2)c1C#N	none
COc1ccc(NC(=O)CS(=O)(=O)c2cccc(Cl)c2)cc1	JMJD2A Tudor inh inconclusive (no result: TDP1 inh)
Cc1oc(-c2cccc(Br)c2)nc1CSc1nc2ncccc2[nH]1	G9a block inconclusive (no result: Sfp PPTase inh)
CCOC(=O)N1CCN(C(=O)c2ccc3c(=O)n(-c4ccc(F)cc4)c(=S)[nH]c3c2)CC1	G9a block inconclusive, JMJD2A Tudor inh 79.4µM (no result: HP1b chromo inh)
Cc1cc(OCC(=O)Nc2sc3c(c2C#N)CC(C)(C)NC3(C)C)c(C(C)C)cc1Cl	none
CC(C)N1CCc2c(sc(NC(=O)c3ccc([N+](=O)[O-])o3)c2C(N)=O)C1	G9a block inconclusive, BAZ2B block inconclusive (no result: HP1b chromo inh, JMJD2A Tudor inh)
CSc1ccc(-c2nc3cnccn3c2Nc2ccc3c(c2)OCO3)cc1	G9a block 45µM, Sfp PPTase inh inconclusive, HP1b chromo inh 45µM, JMJD2A Tudor inh inconclusive, BAZ2B block 11µM
c1ccc(-c2nc3cc4ccccc4cc3[nH]2)nc1	none
Cn1c(=S)[nH]c2cc(C(=O)N3CCN(C(=O)c4ccccc4)CC3)ccc2c1=O	JMJD2A Tudor inh 79.4µM (no result: TDP1 inh, G9a block, Sfp PPTase inh, BAZ2B block)
CCOC(=O)c1c(C)n(-c2ccccc2)c2ccc(OC(=O)c3ccccc3NC(=O)C(C)(C)C)cc12	none (no result: Sfp PPTase inh)
CC(C)OC(=O)CC(=O)CSc1nc2c(c(-c3cccs3)c1C#N)CCC2	none
O=S(=O)(c1ccccc1)N1CCN(Cc2cccc(Br)c2)CC1	HP1b chromo inh inconclusive, JMJD2A Tudor inh 28µM (no result: TDP1 inh, G9a block, Sfp PPTase inh, BAZ2B block)
Oc1ccc2ccccc2c1C=Nc1ccc(N2CCOCC2)cc1	G9a block inconclusive, HP1b chromo inh inconclusive, JMJD2A Tudor inh 50µM, BAZ2B block 40µM
CN(C)c1ccc(NC(=O)COC(=O)c2cc(Cl)ccc2[N+](=O)[O-])cc1	G9a block 6.3µM, HP1b chromo inh 50µM, JMJD2A Tudor inh 25µM, BAZ2B block 35µM
COc1ccc(Cl)cc1S(=O)(=O)N1CCN(C(=O)c2cc(-c3ccc(Br)cc3)n[nH]2)CC1	none (no result: Sfp PPTase inh)
S=c1[nH]nc(-c2ccc3ncccc3c2)n1-c1ccc2c(c1)OCCO2	G9a block 2.2µM, Sfp PPTase inh 79µM, JMJD2A Tudor inh inconclusive
CCn1c(SCC(=O)NCc2cccs2)nnc1-c1cccs1	none
COc1ccccc1C1C(C(=O)c2cc3ccccc3o2)=C(O)C(=O)N1c1cc(C)on1 (stereo not drawn)	G9a block 50.1µM
O=C(C1=C(O)C(=O)N(c2ncccn2)C1c1ccc(Cl)c(Cl)c1)c1ccco1 (stereo not drawn)	G9a block 40µM, Sfp PPTase inh 56µM, HP1b chromo inh inconclusive, JMJD2A Tudor inh 7.1µM, BAZ2B block 79µM

Assay outcomes deposited in PubChem by National Center for Advancing Translational Sciences (NCATS).
